A selection: hits, their analogues and other compounds. The true share with any hit is near 3%.
ROMK mod: ROMK potassium channel modulators, primary screen, cell-based, thallium flux, MLSMR library; ATP-sensitive inward rectifier potassium channel 1 (Homo sapiens), P48048; Tet-inducible ROMK, thallium flux fluorescence; actives lie on both sides; B-score at 10 µM; 130,000 compounds, 2% hits;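 active means signal ratio slope over the read window, or its plate-corrected B-score, at least 3 SD from the plate mean, either direction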;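 further: B-score of the F/F0 ratio slope over 7 to 12 s after thallium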
Target sequence (P48048 whole entry, looked up): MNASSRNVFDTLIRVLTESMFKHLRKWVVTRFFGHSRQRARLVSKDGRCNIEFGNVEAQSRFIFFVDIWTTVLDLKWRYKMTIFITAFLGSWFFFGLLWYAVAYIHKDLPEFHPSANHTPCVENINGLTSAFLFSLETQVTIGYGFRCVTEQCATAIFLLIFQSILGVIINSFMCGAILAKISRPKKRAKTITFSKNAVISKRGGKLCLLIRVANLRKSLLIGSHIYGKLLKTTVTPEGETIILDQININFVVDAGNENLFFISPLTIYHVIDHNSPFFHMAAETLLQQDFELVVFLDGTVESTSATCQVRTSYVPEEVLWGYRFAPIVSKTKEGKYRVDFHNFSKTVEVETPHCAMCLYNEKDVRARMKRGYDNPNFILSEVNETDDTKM
SDO1 yeast rescue: growth rescue of sdo1-depleted yeast, primary screen, S. cerevisiae, bone marrow failure model. 140,000 compounds, 0.21% hits. S. cerevisiae sdo1-depleted JHY4D growth rescue, OD600 30 h; hits give high values; pdr5 snq2 efflux-pump mutant strain. z-score at 10 µM;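 active means z-score above 3 at both the 24 hr and the 30 hr optical density reads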;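 further: z-score against mean and SD of all compound wells on the same plate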
Measles CPE: compounds protecting cells from measles virus cytopathic effect, primary screen, measles RdRp inhibitor project, single point, MLSMR library, absorbance; Measles virus-infected cells, CPE protection; protection (pct of control), % at 4 µM; 140,000 compounds, 1.5% hits; AID 841, 2007; in the data active means protection mostly above about 24%, no sharp cut-off; inactive means mostly below about 26%
Insulin prom inh: inhibitors of insulin promoter-driven GFP, primary screen, imaging, TRM-6 cells (human fetal islet line), eGFP reporter, cell count; AID 1273, 2008; reporter expression induced with tamoxifen; inhibition, % at 2 µM; 130,000 compounds, 0.9% hits;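 active means inhibition above the mean plus 3 SD, with well images judged a real hit on visual review, cut at about 60% in these data, passing the limit was not always enough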
* = called active by the depositor.

What do the screens show for `O=C(NCCc1c[nH]c2ccccc12)C(F)(F)F`?
SDO1 yeast rescue: 1.51; Measles CPE: 45.4*; Insulin prom inh: 51.4

How did Oc1ccc(Nc2nc(N3CCCC3)c3ccccc3n2)cc1 do in these assays?
ROMK mod: -4.83*; SDO1 yeast rescue: 1.2; Measles CPE: 6.6

How did O=C(/C=C/c1ccc(Cl)cc1)NCc1ccco1 do in these assays?
ROMK mod: -1.55; SDO1 yeast rescue: -0.87; Measles CPE: 18.5*; Insulin prom inh: -26.9

How did Cc1cc(C(=O)Nc2sc3c(c2C#N)CCC3)no1 do in these assays?
ROMK mod: 1.02; SDO1 yeast rescue: -0.53; Measles CPE: 4.2; Insulin prom inh: 37.1

How did C=CCNc1nc(N2CCCC2)nc2ccccc12 do in these assays?
SDO1 yeast rescue: 0.39; Measles CPE: 7.9; Insulin prom inh: 78.8*

How did O=C(CCSc1ccc(Cl)cc1)c1cccs1 do in these assays?
SDO1 yeast rescue: 0.94; Measles CPE: 35.4*; Insulin prom inh: 45.5

What do the screens show for `O=C(Nc1nnc(C2CC2)s1)c1ccc(Cl)c(S(=O)(=O)N2CCc3ccccc3C2)c1`?
ROMK mod: -0.374; SDO1 yeast rescue: 0.06; Measles CPE: 11.2; Insulin prom inh: 60.0*

What do the screens show for `OCCN1CCN(CCCc2c3c(cc4c2CCC4)CCC3)CC1`?
ROMK mod: -1.3; SDO1 yeast rescue: -0.07; Measles CPE: 19.3; Insulin prom inh: -182.8

How did CC(C)(C)N=Cc1cc(-c2ccccc2)sc1O do in these assays?
ROMK mod: 0.192; SDO1 yeast rescue: 0.54; Measles CPE: 40.7*

Results for COc1ccc(OCCC(=O)OCC(=O)Nc2ccc(Br)cc2)cc1 ?
SDO1 yeast rescue: 0.84; Measles CPE: 2.5

How did CCOC(=O)c1sc(SC)nc1N do in these assays?
ROMK mod: 0.103

How did CCOC(=O)C(CC)(CC)C(=O)/C=C/c1cccc(Br)c1 do in these assays?
Insulin prom inh: 46.7

What do the screens show for `Clc1nc2nc3n(c2nc1Cl)CCC3`?
ROMK mod: 0.9

What do the screens show for `Cc1cc(C)n(C(=O)C(C)N2C(=O)c3ccccc3C2=O)n1` (configuration not stated)?
SDO1 yeast rescue: -0.16; Measles CPE: 38.6*

What do the screens show for `COc1cc2c(cc1NC(=O)CN(C)Cc1ccc(OC)c(OC)c1)oc1ccccc12`?
SDO1 yeast rescue: -0.51; Measles CPE: 2.5

How did O=C(NN=C1C2CC3CC(C2)CC1C3)c1cc(Cl)ccc1O do in these assays?
SDO1 yeast rescue: 0.72; Measles CPE: 6.9; Insulin prom inh: 14.3

What do the screens show for `CCn1c(SCC(=O)Nc2oc(-c3ccccc3)c(-c3ccccc3)c2C#N)nnc1-c1ccncc1`?
ROMK mod: 0.671; SDO1 yeast rescue: -0.65; Measles CPE: 5.8; Insulin prom inh: 62.1

Results for CCN1CCS/C1=C/C=C/C1=[N+](CC)CCS1 ?
ROMK mod: -1.45; SDO1 yeast rescue: 1.39; Measles CPE: 12.7; Insulin prom inh: -233.3

What do the screens show for `Cc1c([N+](=O)[O-])c(C(=O)N2CCCC2)nn1C`?
SDO1 yeast rescue: 0.56; Measles CPE: 68.8*; Insulin prom inh: 0.0

Results for O=C(C[n+]1cc(-c2ccccc2)n2c1CCC2)Nc1nc(-c2ccc(F)cc2)cs1 ?
SDO1 yeast rescue: 0.32; Measles CPE: 29.5

What do the screens show for `CC(=O)c1ccc2c(c1)OCCOCCOCCOCCO2`?
ROMK mod: 0.392

What do the screens show for `CCCCn1nnnc1NCc1ccc(C)s1`?
SDO1 yeast rescue: -1.45; Measles CPE: 5.7; Insulin prom inh: -30.2

Results for Cc1cc(C(=O)CCl)c(C)n1-c1ccon1 ?
ROMK mod: -0.0676; Insulin prom inh: 82.3*

How did C=CCn1c(C)cc(C(=O)COC(=O)CNC(=O)c2ccccc2)c1C do in these assays?
ROMK mod: 0.0426; SDO1 yeast rescue: 0.81; Measles CPE: 25.7*; Insulin prom inh: inconclusive

Results for Cc1ccc(CNC(=O)CSc2c3c(nc4ccc(Cl)cc24)CCCC3)o1 ?
ROMK mod: -2.53*; SDO1 yeast rescue: -1.11; Measles CPE: 14.6

What do the screens show for `CCC(C)(C)C(=O)Nc1ccc(OC)cc1[N+](=O)[O-]`?
SDO1 yeast rescue: 0.02; Measles CPE: 21.0; Insulin prom inh: 100.0*

What do the screens show for `Cc1cc(C(=O)NP(=O)(N2CCOCC2)N2CCOCC2)c(C)n1-c1ccc(Br)cc1`?
SDO1 yeast rescue: 2.32; Measles CPE: 45.9*

Results for CCc1nnc(NC(=O)CSc2nnc(Cc3cc(=O)[nH]c(=O)[nH]3)n2-c2ccc(OC)cc2)s1 ?
ROMK mod: 0.00372; Insulin prom inh: 77.8*

How did COc1ccc2nc(NC(=S)N(C)C)sc2c1 do in these assays?
SDO1 yeast rescue: -1.33; Measles CPE: 4.9; Insulin prom inh: 46.1

How did Clc1ccc(-c2nnc3sc(Cc4cccs4)nn23)c(Cl)c1 do in these assays?
ROMK mod: -1.36; SDO1 yeast rescue: -0.94; Measles CPE: 67.6*

How did CNC(=O)c1nn(-c2ccc(C)cc2)ccc1=O do in these assays?
SDO1 yeast rescue: 0.18; Measles CPE: 43.0*; Insulin prom inh: 40.0

How did O=C(NCCc1c[nH]c2ccccc12)C(=O)NCC(c1ccco1)N1CCN(c2ccccc2F)CC1 (configuration not stated) do in these assays?
ROMK mod: 0.574; SDO1 yeast rescue: 0.6; Measles CPE: 6.3; Insulin prom inh: 24.1

Results for Cc1nc2ccccc2nc1N1CCCCC1 ?
SDO1 yeast rescue: 0.32; Measles CPE: 18.9

What do the screens show for `COc1ccc(N/C(=C(/C(Cl)=C(Cl)Cl)[N+](=O)[O-])n2nnc3ccccc32)cc1OC`?
ROMK mod: 0.781; SDO1 yeast rescue: 0.23; Measles CPE: 52.0*; Insulin prom inh: -9.7

Results for COc1cccc(C(=O)/C=C/Nc2ccc(S(=O)(=O)Nc3onc(C)c3C)cc2)c1 ?
SDO1 yeast rescue: 1.11; Measles CPE: 6.6

How did CCOc1ccc2nc(/N=C/c3c(C)[nH]n(-c4ccccc4)c3=O)sc2c1 do in these assays?
ROMK mod: 2.6*; SDO1 yeast rescue: 0.85; Measles CPE: 51.0

How did COc1ccc(Nc2nc(-c3c(C)nc4ncccn34)cs2)cc1 do in these assays?
ROMK mod: 3.14*; Insulin prom inh: -138.1

Results for Cc1ccc(Oc2nnc(-c3cccs3)c3ccccc23)cc1 ?
ROMK mod: 0.172; SDO1 yeast rescue: -0.39; Measles CPE: 15.8; Insulin prom inh: 81.0*

Results for CCOc1ccc(N(CC(=O)Nc2ccc(OC)cc2)S(C)(=O)=O)cc1 ?
SDO1 yeast rescue: 1.08; Measles CPE: 47.7*; Insulin prom inh: -32.3

What do the screens show for `CCCc1ccc(Oc2cc(N3CCOCC3)nc(-c3ccccc3)n2)cc1`?
Insulin prom inh: 23.3

Assay outcomes: PubChem BioAssay, several laboratories
